This is a sample that favours compounds with a hit; in the whole collection about 31% have one here.
CYP2C9 activ = human CYP2C9 activators, primary screen, biochemical, luminescence; activation factor at 5 µM; 96,000 compounds, 1.4% hits; recombinant CYP2C9, luciferin-H conversion; hits give high values; factor 1 = untreated enzyme, 0 = blocked; Cytochrome P450 2C9 (Homo sapiens), P11712;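 active = activation factor of 2 or more for CYP2C9 at a 5 µM dose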;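 also: 0 = sulfaphenazole-blocked wells and 1 = vehicle-only wells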
PLAP activator = PLAP enzyme activators, biochemical, luminescence, HTS; 96,000 compounds, 1.2% hits; Alkaline phosphatase, placental type (Homo sapiens), P05187; AID 696, 2007; activation fold at 20 µM; purified PLAP enzyme, luminescent substrate read-out; hits give high values; in the data active = activation fold above about 2
CYP2C19 act = human CYP2C19 activators, primary screen, biochemical, luminescence | Cytochrome P450 2C19 (Homo sapiens), P33261 | recombinant CYP2C19, luciferin-H EGE luminescence; hits give high values; 0 = fully inhibited enzyme, 1 = untreated enzyme | activation factor at 5 µM | 96,000 tested, under 10 active | AID 1025, 2008;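 active = activation factor of at least 2 at 5 µM in the primary screen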;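 also: 0 = wells with 2.5 mM tranylcypromine and 1 = vehicle-only wells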
Target sequence (P33261 whole entry, looked up): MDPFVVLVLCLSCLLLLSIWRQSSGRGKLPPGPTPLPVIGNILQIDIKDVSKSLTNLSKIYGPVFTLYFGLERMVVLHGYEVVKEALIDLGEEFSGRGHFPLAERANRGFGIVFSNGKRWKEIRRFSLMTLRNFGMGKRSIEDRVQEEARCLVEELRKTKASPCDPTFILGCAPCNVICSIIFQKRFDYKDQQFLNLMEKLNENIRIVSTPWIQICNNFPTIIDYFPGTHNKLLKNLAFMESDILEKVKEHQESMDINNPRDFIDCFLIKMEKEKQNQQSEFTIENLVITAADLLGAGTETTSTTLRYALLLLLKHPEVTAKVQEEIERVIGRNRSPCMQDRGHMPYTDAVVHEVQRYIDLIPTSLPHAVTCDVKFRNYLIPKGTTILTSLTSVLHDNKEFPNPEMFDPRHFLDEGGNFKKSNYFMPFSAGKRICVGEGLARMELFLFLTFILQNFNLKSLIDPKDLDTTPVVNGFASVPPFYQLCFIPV
CYP2C9 inhib = blockers of cytochrome P450 2C9 activity – biochemical, luminescence, ADME assay, primary screen. P11712. CYP2C9 Supersomes, luciferin-H conversion. inhibition, % at 5 µM. 96,000 compounds, 20% hits. AID 777, 2007;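 active = blocking of liver enzyme CYP2C9 beyond about 50% at 5 µM, limit read from the data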
CYP2C19 inhib = blockers of cytochrome P450 2C19 activity – biochemical, luminescence, ADME assay, primary screen. P33261. CYP2C19 Supersomes, luciferin-H EGE luminescence, 30 min. inhibition, % at 5 µM. 96,000 compounds, 21% hits;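 active = CYP2C19 inhibition above a set limit at 5 µM in the primary screen, cut at about 50% in these data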;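 also: plate controls were negative control wells for no effect and 2.5 mM tranylcypromine positive control for full effect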
Active calls of the source: *.

SMILES	CYP2C9 activ	PLAP activator	CYP2C19 act	CYP2C9 inhib	CYP2C19 inhib
O=C(Nc1ccc2c(c1)OCO2)C1CC(c2ccc(F)cc2)=NO1 (centres undefined)	0.8	0.8	0.5	21	53*
C=CCn1c(SCc2ccc(C#N)cc2)nnc1-c1ccccc1	1.1	1	0.6	-11	43
COc1cc(OC)c2c(c1)C(=O)c1cc(OC)cc(OC)c1C2=O	1	0.9	1	2	4
COCCOC(=O)C1=C(C)N(Cc2ccccc2)C(=O)NC1c1ccc(OC)cc1 (centres undefined)	0.3	1	0	74*	98*
Cc1csc(NC(=O)c2ccoc2C)n1	0.2	1.2	0	80*	100*
CC(C)OC(=O)c1cn(-c2ccccc2)nc1-c1ccco1	0.8	1.3	1	22	3
Cc1c(Nc2cc(N3CCCCCC3)c3nonc3c2[N+](=O)[O-])c(=O)n(-c2ccccc2)n1C	0.6	1	0.7	40	30
CCOc1cc(N2CCOCC2)c(OCC)cc1NC1=NCCCCC1	0.9	0.9	0.8	6	15
CCCc1[nH]nc2c1C(c1ccc(OC)cc1OC)C(C#N)=C(N)O2 (centres undefined)	0.8	1.6	0.7	18	26
COC(=O)c1ccc2c(=O)n(CCO)c(=S)[nH]c2c1	0.9	0.9	1.1	5	-8
CCc1nnc(SCc2ccc(OC)c(Br)c2)n1N	1.3	1	0.4	-27	58*
COCCCN1C(=O)c2ccc(C(=O)Nc3ccc(OC)cc3)cc2C1=O	0.9	1	0.9	13	10
COC(=O)C(C(=O)Nc1ccc(OC)cc1)C1CCCCCC1 (centres undefined)	0.3	0.9	0.1	69*	92*
CC1Oc2ccccc2N(CC(=O)N(Cc2ccccc2)Cc2ccccn2)C1=O (centres undefined)	0.3	0.9	0.4	65*	61*
Cc1ccc(C(=O)NCCCn2ccnc2)cc1[N+](=O)[O-]	0.2	0.9	0.3	82*	74*
CCN1CCN(C(c2ccccc2)c2nnnn2CCc2ccc(OC)c(OC)c2)CC1 (centres undefined)	1.1	1.2	1.1	-9	-10
CC(=O)Nc1ccc(S(=O)(=O)N2CCN(C(=O)N3CCOCC3)CC2)cc1	1.2	1	1.2	-22	-17
CCCCn1c(=O)c(-[n+]2ccccc2)c([O-])c2ccccc21	1.1	1	1.1	-8	-14
CCOC(=O)c1sc2nc(CSc3nc4ccccc4n3CC)[nH]c(=O)c2c1C	0.3	1.7	0.6	68*	44
CC1CCN(S(=O)(=O)c2cccc(C(=O)Nc3nccs3)c2)CC1	0.9	1.2	0.9	14	12
COc1ccc(C(C)(C)C)cc1S(=O)(=O)N1CCN(C)CC1	2*	1.5	0.8	-97	23
COc1ccc2sc3ccccc3c(=O)c2c1	0.5	0.9	0.8	49	15
O=C(c1ccco1)c1nnn(Cc2ccccc2)c1-c1ccccc1	0.5	1	0.9	54*	13
O=C(CSc1ccc2c(c1)OCCO2)Nc1ccc(Cl)cn1	0.7	0.8	0.3	26	71*
COc1ccc(N(CC(=O)NCCSC(C)(C)C)S(C)(=O)=O)c(OC)c1	1	1.4	1	-2	4
SMILES	CYP2C9 activ	PLAP activator	CYP2C19 act	CYP2C9 inhib	CYP2C19 inhib
CCOC(=O)c1ccc(NC(=O)CSc2nnc(COc3ccccc3)n2C)cc1	1	1	0.9	2	14
COc1ccc(S(=O)(=O)Nc2nnc(C)s2)cc1	0.5	1	0.9	48	12
CN(Cc1ccccc1)C(=O)c1ccc2c(c1)OCCO2	1	1.2	0.2	-4	84*
CCn1c2ccccc2c2cc(N=C3SC(CC(=O)Nc4ccccc4OC)C(=O)N3C)ccc21 (centres undefined)	0.1	1	0.6	87*	38
Cc1cc2c(c(=O)n1Cc1ccco1)C(c1cccnc1)C(C#N)=C(N)O2 (centres undefined)	0.3	0.8	0.9	66*	14
C=CCOc1c(Cl)cc(C2NC(=O)NC(C)=C2C(=O)OC)cc1Cl (centres undefined)	0.6	0.9	0.4	37	57*
